Assay outcomes: PubChem BioAssay, National Center for Advancing Translational Sciences (NCATS)
Hits are enriched below; roughly 8% of the tested compounds scored in any of these assays.
KB-3-1 tox: KB-3-1 parental cell cytotoxicity | KB-3-1 viability, CellTiter-Glo ATP luminescence, 72 h | Potency, µM (doses to about 46.1 µM), hits mostly cytotoxic | hit rate 1.4% among 400,000 | AID 1347075; also: % is scaled to controls: 0 for no effect and ±100 for the full control effect; nearly all actives have a fitted effect of over 60% in size
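Viability of parental KB-3-1 cells, measured by CellTiter-Glo luminescence, followed a 72 h incubation at 37 °C with pinned compounds in phenol-red-free DMEM containing 10% FBS.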
HT1080 IDH1KD tx: HT-1080 IDH1 knockdown cell toxicity (counter line). HT-1080 IDH1 knockdown viability, ATP luminescence, 48 h. Potency, µM (highest dose often 46.1 µM), without a hit: at the highest dose activity, negative = toxicity, actives largely listed as cytotoxic. hit rate 2% among 360,000. AID 686971;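 also: 0% = DMSO wells and -100% = cell-free medium wells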
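Viability of IDH1-knockdown HT-1080 fibrosarcoma cells was assessed by CellTiter-Glo after 48 h at 37 °C with titrated compound; concentration-effect curves were classified by fit quality and response size.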
KB-V1 cytotox: kills drug-selected multidrug resistant KB-V1 cells; KB-V1 MDR cells viability, CellTiter-Glo, 72 h; Potency, µM (titrated, usually from 46.1 µM), hits mostly cytotoxic; hit rate 3.4% among 400,000; AID 1347076; also: % is scaled to controls: 0 for no effect and ±100 for the full control effect; nearly all actives have a fitted effect of over 60% in size
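KB-V1, DMEM (no phenol red) + 10% FBS; cpd pin-transferred, titration series; 72 h, 37 degrees C; CellTiter-Glo, luminescence. Data normalized, curve-fit.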
SW480 rereplic: DNA re-replication induction in SW480 cells | AID 624297 | Potency, µM (titrated, usually from 46.1 µM), for inactives: at the highest dose re-replication activation, hits mostly activators | hit rate 1.8% among 340,000 | SW480 DNA re-replication, Hoechst DNA content imaging, 48 h; also: % of control where 0% means no effect; nearly all actives have a fitted effect of over 55% in size
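Readout is total intensity of Hoechst-stained nuclei, excited at 405 nm and collected at 500-530 nm. Compound treatment lasted 48 hr at 37 C in 5% CO2 before staining.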
MCF10A rerep: induces DNA re-replication in MCF 10a normal breast cells | Potency, µM (series often up to 46.1 µM), for the others: at the top dose activity, positive = re-replication, usual class: activators | MCF 10A DNA re-replication, Hoechst nuclear intensity, 48 h | hit rate 2.9% among 350,000 | AID 624296; also: % of control where 0% means no effect; nearly all actives have a fitted effect of over 50% in size
HT1080-NT tox: kills 2HG-producing HT-1080-NT fibrosarcoma cells. HT-1080-NT fibrosarcoma viability, CellTiter-Glo ATP luminescence, 48 h. Potency, µM (top dose mostly 46.1 µM), for inactives: at the top dose activity, negative = less viability, hits mostly cytotoxic. hit rate 1.6% among 360,000. AID 686970;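 also: NT is the 2HG producing partner of a matched IDH1 knockdown line; 0% = DMSO-treated cells and -100% = media-only wells without cells; nearly all actives have a fitted effect of over 55% in size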
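Read-out is CellTiter-Glo luminescence after 10 minutes at room temperature, following 48 hours' compound treatment of HT-1080-NT cells (750 cells/well, RPMI, 5% FBS, 37 degrees C).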
The depositor's hits bear a star. Calls follow the shape of the dose curve; as a rule, active = well fitted curve in the direction sought with a large enough effect; inconclusive = small, poorly fitted or top-dose-only effect, or another doubt; inactive = no such curve, though single readings can be large; an effect the other way counts as inactive or inconclusive. Potency is read from the fitted curve at half-maximal effect.

For Cc1cc(NC(=O)NC(=O)c2ccccc2NC(=O)C(C)N)ccc1Oc1ncc(Br)cn1 (centres undefined) the results were KB-3-1 tox 0.23µM*, HT1080 IDH1KD tx 0.092µM*, KB-V1 cytotox 0.73µM*, SW480 rereplic 2.9µM*, MCF10A rerep inconclusive and HT1080-NT tox inconclusive.
For COc1ccc(-n2c(=O)[nH]c3cc(C(=O)NCCc4ccc(Cl)cc4)ccc3c2=O)cc1OC the results were KB-3-1 tox inactive, HT1080 IDH1KD tx -8%, KB-V1 cytotox inactive, SW480 rereplic inconclusive, MCF10A rerep 15µM* and HT1080-NT tox 0%.
For Cc1cn(CC(=O)NCCCc2ccccc2)c(=O)[nH]c1=O the results were KB-3-1 tox inactive, HT1080 IDH1KD tx 1%, KB-V1 cytotox inactive, SW480 rereplic 1%, MCF10A rerep 7% and HT1080-NT tox 2%.
`COc1ccc(C(=O)N2CCN(S(=O)(=O)c3ccc(C)cc3)CC2)cc1S(=O)(=O)N1CCOCC1` gave KB-3-1 tox inactive, HT1080 IDH1KD tx 14%, KB-V1 cytotox inactive, SW480 rereplic inconclusive, MCF10A rerep -2% and HT1080-NT tox 1%.
Screening Cc1ccc(C)c(NC(=O)Cn2c(=O)n(CCC(C)C)c(=O)c3cccnc32)c1 returned KB-3-1 tox inactive and KB-V1 cytotox inactive.
Screening CCCCCn1c(=O)[nH]c2cc(C(=O)NCCCN(C)Cc3ccccc3)ccc2c1=O returned KB-3-1 tox inconclusive, HT1080 IDH1KD tx 6%, KB-V1 cytotox 21µM*, SW480 rereplic inconclusive, MCF10A rerep 28% and HT1080-NT tox 0%.
For COc1ccc(OC)c(NC(=O)CN(Cc2ccccc2)S(C)(=O)=O)c1 the results were KB-3-1 tox inactive, HT1080 IDH1KD tx -8%, KB-V1 cytotox inactive, SW480 rereplic -31%, MCF10A rerep 1µM* and HT1080-NT tox -10%.
O=[N+]([O-])c1ccc(NN=Cc2cccc3ccccc23)cc1 was read as KB-3-1 tox inactive, HT1080 IDH1KD tx -7%, KB-V1 cytotox inactive, SW480 rereplic 1.2µM*, MCF10A rerep inconclusive and HT1080-NT tox -2%.
COc1cccc(-c2sc3ccccc3c2-c2ccc(OCCN(C)C)cc2)c1 was read as KB-3-1 tox inconclusive, HT1080 IDH1KD tx 16µM*, KB-V1 cytotox inconclusive, SW480 rereplic -12%, MCF10A rerep 28% and HT1080-NT tox inconclusive.
COc1cc(/C=N/NC(=O)C23CC4CC(CC(C4)C2)C3)cc(Br)c1O was read as KB-3-1 tox inconclusive, HT1080 IDH1KD tx 3%, KB-V1 cytotox inactive, SW480 rereplic inconclusive, MCF10A rerep 13% and HT1080-NT tox 3%.
COc1ccc(C(=O)Nc2ccc(C(=O)OCc3cc(=O)n4nc(C5CC5)sc4n3)cc2)cc1 was read as KB-3-1 tox inactive and KB-V1 cytotox inactive.
Screening Brc1cc(Br)c2ncnc(N3CCCCC3)c2c1 returned KB-3-1 tox 8.2µM*, HT1080 IDH1KD tx inconclusive, KB-V1 cytotox inconclusive, SW480 rereplic inconclusive, MCF10A rerep 5.8µM* and HT1080-NT tox 9.2µM*.
Screening CSCCC(NS(=O)(=O)c1cccc(C(F)(F)F)c1)C(=O)N1CCN(C(=O)c2ccco2)CC1 (centres undefined) returned KB-3-1 tox inactive, HT1080 IDH1KD tx -3%, KB-V1 cytotox inactive, SW480 rereplic -9%, MCF10A rerep -7% and HT1080-NT tox -2%.
CCCCN(C)c1c(C)nc2ccc(C(=O)NC3CCN(C)CC3)cn12 was read as KB-3-1 tox inactive, HT1080 IDH1KD tx -8%, KB-V1 cytotox inactive and HT1080-NT tox inconclusive.
`O=[N+]([O-])c1ccc(CSc2nnc(Cc3ccccc3)n2-c2ccc(F)cc2)cc1` gave KB-3-1 tox inactive, HT1080 IDH1KD tx -25%, KB-V1 cytotox inconclusive, MCF10A rerep 1% and HT1080-NT tox -20%.
Screening CCOC(=O)C1CCCN(S(=O)(=O)c2ccc3c(c2)CCN3C(=O)CC)C1 (centres undefined) returned KB-3-1 tox inactive and KB-V1 cytotox inactive.
CCc1nn(CC(=O)Nc2ccc(C)c(F)c2)c(=O)c2cc3cc(C)ccc3n12 was read as KB-3-1 tox inactive and KB-V1 cytotox inactive.
`CCOc1ccc(-c2cc(C(=O)Nc3ccc4c(c3)OCCO4)c3ccccc3n2)cc1` gave KB-3-1 tox 18µM*, HT1080 IDH1KD tx inconclusive, KB-V1 cytotox inconclusive, SW480 rereplic 12%, MCF10A rerep 1% and HT1080-NT tox inconclusive.
`O=C(COC(=O)c1ccccc1NS(=O)(=O)c1cccs1)NCC12CC3CC(CC(C3)C1)C2` gave KB-3-1 tox inactive, HT1080 IDH1KD tx -9%, KB-V1 cytotox 15µM*, SW480 rereplic -2%, MCF10A rerep inconclusive and HT1080-NT tox 3%.
CC(C)Nc1nc(-c2cccnc2)nc(-c2ccc(Cl)cc2)c1C#N was read as KB-3-1 tox inactive, HT1080 IDH1KD tx 10%, KB-V1 cytotox inactive, SW480 rereplic 21%, MCF10A rerep 23µM* and HT1080-NT tox 17%.
For COc1ccc(-c2nc3cc(C(C)C)ccc3o2)cc1NC(=O)c1ccccc1[N+](=O)[O-] the results were KB-3-1 tox inconclusive and KB-V1 cytotox inactive.
For CCC(C)Sc1cccc(-c2nc3ccccn3c2NCc2ccccc2)c1 (centres undefined) the results were KB-3-1 tox inactive, HT1080 IDH1KD tx -7%, KB-V1 cytotox inconclusive, SW480 rereplic 1%, MCF10A rerep 18µM* and HT1080-NT tox -20%.
CCOc1ccc2ncc3c(-c4ccc(C)cc4)nn(-c4cccc(F)c4)c3c2c1 was read as KB-3-1 tox inactive and KB-V1 cytotox inactive.
Screening O=C(Nc1cccnc1)c1ccc([N+](=O)[O-])o1 returned KB-3-1 tox inconclusive, HT1080 IDH1KD tx inconclusive, KB-V1 cytotox inconclusive, SW480 rereplic inconclusive, MCF10A rerep 7.3µM* and HT1080-NT tox inconclusive.
Cc1ccc(N(CC(=O)NCCc2ccccc2)S(=O)(=O)N(C)C)cc1 was read as KB-3-1 tox inactive and KB-V1 cytotox inactive.
`COc1cccc2c1C(CCCC(=O)O)CCC2` (centres undefined) gave KB-3-1 tox inactive, HT1080 IDH1KD tx 4%, KB-V1 cytotox inactive, SW480 rereplic -5%, MCF10A rerep -1% and HT1080-NT tox 0%.
`CCOc1ccccc1NC(=O)C1CCCN(S(=O)(=O)c2cccs2)C1` (centres undefined) gave KB-3-1 tox inactive and KB-V1 cytotox inactive.
